Test results as given in ChEMBL document CHEMBL3988442, “University of Dundee, Small-Polar-MMV Screening Library” (2021).
The campaign covered roughly 48,000 compounds. About 13,000 (27%) showed an effect of 50% or more. The list shows a part of the results.

System: Wolbachia pipientis
Test: Anti-Wolbachia Cell-Based Screen
Format: functional
Parameters: scale not given: in the data most compounds retested in dose-response had high values
Details: 5 µM

Row | Compound | Percent Effect [%]
1 | NC(=O)[C@@H]1CN2CCN(C(=O)C3CC3)C[C@@H]2[C@H]1c1ccccc1 | 100.9
2 | CC1(C)CNC(=O)CN(C(=O)CCc2ccccc2)C1 | 92.84
3 | CCn1ncc2c1C(COCC1CC1)N(Cc1nccs1)CC2.O=C(O)C(F)(F)F.O=C(O)C(F)(F)F (stereo unspecified) | -10.7
4 | CCc1nc(C2CCCN(c3ncc(Br)cn3)C2)no1 (stereo unspecified) | -4.032
5 | CN(C)c1ccc(C(=O)NCC2(O)CCOCC2)cc1 | -16.02
6 | N#Cc1cccc(S(=O)(=O)NC(=O)COC2CCCC2)c1 | 4.791
7 | COCC(=O)N1CCC2(CC1)CN(CC1CC1)c1ccc(F)cc12 | 102.5
8 | COc1ccc(OC)c(C(O)CN2CC(n3cccn3)C2)c1 (stereo unspecified) | -4.387
9 | CC(=O)Nc1nc(C(=O)NC(C)c2ccc(F)c(F)c2)cs1 (stereo unspecified) | 54.27
10 | O=C(Cc1ccsc1)N1CCC(O)(CN2CCc3ccccc3C2)C1 (stereo unspecified) | 104.8
11 | CCn1c(CN2CCC(O)(C(=O)OC)CC2)nc2c(F)cccc21 | -8.235
12 | CN1CC(=O)N(c2cccc(F)c2)CC12CCN(Cc1cncn1C)C2.O=C(O)C(F)(F)F.O=C(O)C(F)(F)F (stereo unspecified) | -8.718
13 | CCS(=O)(=O)N1CCC(c2cc3n(n2)[C@@H](C(F)(F)F)C[C@@H](C)N3)CC1 | -9.512
14 | Cc1ccc(C(=O)N2CCc3ncnc(-c4cnn(C)c4)c3CC2)cn1.O=C(O)C(F)(F)F | 114
15 | Cc1c(NCc2ccccc2C#N)cccc1-n1cnnn1 | 4.013
16 | Cn1cnnc1C1CCCN(C(=O)c2cnc3ccccc3n2)C1 (stereo unspecified) | -5.928
17 | COC(=O)N1CCC(Nc2cccc(F)c2C(C)=O)CC1 | 7.066
18 | CN1CCN(c2ncccn2)CC(C(=O)N(C)C)C1 (stereo unspecified) | 92.05
19 | O=C(Cc1ccsc1)N1C[C@@H]2C[C@@H](c3nnc(C4CC4)o3)O[C@@H]2C1 | 1.752
20 | Cc1cnn(CC2CCCN2Cc2cc(=O)n3ccccc3n2)c1 (stereo unspecified) | 2.976
21 | CC(C)c1cc(C(=O)N2C[C@H]3CC[C@@H]2CN(Cc2cccnc2)C3)no1 | 0.5633
22 | CC(C)[C@@H]1CN(CCOc2ccc(Cl)cc2)C[C@H]1NS(C)(=O)=O | 1.84
23 | O=C(c1cnn(-c2ccccc2F)c1)N1CCN(CCO)CC1 | -7.046
24 | CC1CCC(N2CCC(NS(=O)(=O)CCCF)CC2)CC1 (stereo unspecified) | -1.792
25 | CCN(CC)CCNC(=O)c1cnc(-c2ccccc2)nc1 | 14.16
26 | COc1ccccc1C(=O)N1CC(=O)N(Cc2ccco2)CC(O)C1 (stereo unspecified) | 85.9

Row | Compound | Percent Effect [%]
27 | CC(C)[C@@H]1CN(S(=O)(=O)c2cccc(C(=O)O)c2)C[C@H]1N(C)C | 0.7097
28 | OC1CN(Cc2cccc(N3CCOCC3)c2)Cc2ccccc21 (stereo unspecified) | -36.91
29 | COC(=O)CNC(=O)CSCc1nc(O)c2cc(C(C)C)sc2n1 | 2.369
30 | Cc1ncsc1C(=O)Nc1ccccn1 | 113.7
31 | Cn1cc(CN2C[C@@H]3CN(Cc4ccoc4)CCO[C@@H]3C2)cn1.O=C(O)C(F)(F)F.O=C(O)C(F)(F)F | 1.152
32 | O=C(NCC1CC1)[C@@H]1C[C@@H]2CCN(Cc3ccoc3)C[C@@H]2O1 | 93.16
33 | Cc1noc(C)c1C1CCCN1C(=O)CN1CC2(CCNCC2)OC1=O (stereo unspecified) | -18.41
34 | COC(=O)CCCNC(=O)N1CCc2c(F)ccc(F)c2C1 | -9.292
35 | Cc1csc(NC(=O)c2cccnc2N2CCOCC2)n1 | -18.32
36 | CC(C)CN1CCC(NC(=O)N(C)Cc2csc3ccccc23)CC1 | 14.6
37 | COc1ccccc1NC(=O)c1ccc(C)n1C | 99.48
38 | CC(C)CNC(=O)c1ccc2c(=O)n(-c3ccccc3)cnc2c1 | 11.47
39 | O[C@H]1CN(c2nc(-c3ccccc3)no2)C[C@@H]1N1CCOCC1 | 10.35
40 | O=C(O)C(F)(F)F.O=C(O)C(F)(F)F.O=C(O)C(F)(F)F.c1cncc(CN2CCCC3(COCCN(c4cnccn4)C3)C2)c1 (stereo unspecified) | -4.353
41 | Cc1c(C2CCCN(C(=O)C3CC3)C2)n2c(nc1=O)CCC2.Cl (stereo unspecified) | 11.8
42 | CS(=O)(=O)NCCC1CN(Cc2ccccc2F)CCO1 (stereo unspecified) | -13.1
43 | CN(C)c1ncccc1C(=O)N1CCN(C2=NCC(C)(C)S2)CC1 | -14.23
44 | CCOCC1CN(S(C)(=O)=O)Cc2ncn(CC3CC3)c21 (stereo unspecified) | -5.705
45 | COCCO[C@H]1CCN(Cc2cccnc2)[C@H]1Cc1cccnc1.O=C(O)C(F)(F)F.O=C(O)C(F)(F)F.O=C(O)C(F)(F)F | 107.4
46 | CCn1cc(CN2CCC(C3CCN(C)CC3)CC2)cc1C#N | 8.542
47 | CC1CCC(NCCCN2CCOCC2)CC1 (stereo unspecified) | -18.43
48 | Cc1n[nH]c(C(=O)NCc2ccnc(OCC(F)(F)F)c2)c1Br | -11.41
49 | COc1ccc(C2(NCc3noc(C4CC4)n3)CCOCC2)cc1 | -5.013
50 | O=S(=O)(NCC1CCOC1)N1CCc2ccccc2C1 (stereo unspecified) | 0.4119
51 | Cc1ccc(CN2CCOCC2)cc1NCc1ccsc1 | -9.351
52 | Cc1ccc2oc(C(=O)N3CCCC(n4nc(C)cc4C)C3)cc2n1 (stereo unspecified) | -4.167

Row | Compound | Percent Effect [%]
53 | CNC(=O)c1cccc(NC(=O)CN2CCN(S(C)(=O)=O)CC2)c1 | 1.111
54 | O=C(N[C@@H]1CCN(C(=O)c2cc[nH]c2)C[C@H]1O)c1ccccn1 | 16.73
55 | CCn1cc(C(=O)N2C[C@H]3C[C@H](Oc4ccccc4)C[C@H]3C2)cn1 | 75.19
56 | COc1ccccc1C1Cn2c(C)cnc2CN1Cc1c[nH]nc1C (stereo unspecified) | 184.6
57 | FC(F)(F)C1CCCn2c(CNCc3ccsc3)nnc21 (stereo unspecified) | 5.709
58 | CCS(=O)(=O)CC(=O)Nc1c(C)cnn1Cc1cc(F)ccc1F | -26.81
59 | Cc1ccc2[nH]c(CN3CC[C@@H](N4CCN(C)CC4)[C@H](O)C3)c(C)c2c1 | 130.9
60 | O=C(O)C(F)(F)F.O=C(O)C(F)(F)F.O=C(O)C(F)(F)F.c1cc(CN2CCOCC3(C2)CN(Cc2nccs2)CCO3)ccn1 (stereo unspecified) | -17.66
61 | CCC(=O)N1CCC2(C=C(C(=O)N(C)C)c3ccccc32)CC1 | 99.74
62 | Cc1ncsc1CCC(=O)N1CCCC1c1cccnc1 (stereo unspecified) | -20.99
63 | Cc1ocnc1C(=O)N1CC[C@@H](O)[C@@H](O)[C@H](N2CCC(F)(F)CC2)C1 | 120
64 | CC(C)n1nc2c(cc1=O)CN(Cc1nnc(C3CC3)o1)CC2 | 15.52
65 | COc1ccc(S(=O)(=O)N2CC(CC(=O)O)c3ccccc32)cc1 (stereo unspecified) | -7.807
66 | CCc1nc(CN(C)C2CCN(Cc3cnc(C)cn3)C2)no1 (stereo unspecified) | 5.773
67 | Cc1cnc(CNc2ccccc2CN(C)C(=O)c2cccs2)o1 | 6.302
68 | CC(Cn1ccnc1)NC(=O)NCCNC(=O)C(C)C (stereo unspecified) | -18.32
69 | Cc1noc(CCCC(=O)Nc2cc(C(F)(F)F)c[nH]c2=O)n1 | 11.68
70 | Cn1c(CCNc2nccnc2C#N)nc2cc(Cl)ccc21 | -1.88
71 | CC(C)(C)c1cc2ncn(CCCN3CCCCC3CO)c(=O)c2s1 (stereo unspecified) | 91.32
72 | O=C(O)C1(Cc2cc(-c3ccc(F)cc3F)no2)CCOCC1 | -11.85
73 | Cc1ccc(-c2nc(CN3CCOCS3(=O)=O)c(C)o2)cc1 | -5.038
74 | CC(=O)N1CCN(CC(C)(O)c2cccc(C(F)(F)F)c2)CC1 (stereo unspecified) | 108.1
75 | O=C(NCC1(Sc2ccccc2)CC1)c1c[nH]nn1 | 96.18
76 | COc1ccc(C2CCCCCN2Cc2nnc(C)o2)cc1 (stereo unspecified) | -42.58
77 | O[C@H]1CC[C@@H](Cc2cc(-c3ccccc3)on2)O[C@@H]1CNCC1CC1 | 0.08363
78 | CCCNc1ccc(C(=O)NCCc2ccc(Cl)cc2)cn1 | 106.9

Row | Compound | Percent Effect [%]
79 | Cn1ccnc1CN1CCCN(C(=O)C2(C#N)CCCCC2)CC1 | -11.9
80 | COc1ccc2c(c1)OCC(Cc1cc(N3CCCC3)cnn1)C2 (stereo unspecified) | -5.296
81 | CN1CCCC(N(C)S(=O)(=O)c2cccc3ncccc23)C1 (stereo unspecified) | 142.2
82 | Cc1ccc(OCCN(C)C(C)c2cccc(S(N)(=O)=O)c2)cc1 (stereo unspecified) | 121.8
83 | CC(=O)N(Cc1noc(C2CC2)n1)C1CCN(CC2CCOCC2)C1 (stereo unspecified) | 115.6
84 | Cc1ccc(CN(C)C(=O)NCC(C)(C)CCS(C)(=O)=O)s1 | -3.781
85 | O=C(CC1CCCC1)N1C[C@H](Oc2cccnc2)[C@H]2OCCC[C@H]21.O=C(O)C(F)(F)F | 105.6
86 | CS(=O)(=O)NCc1cc(-c2cc(F)cc(F)c2)nc(N2CC[C@H](O)C2)n1 | 97.73
87 | CCCc1nc(C(=O)N(C)Cc2cnn(-c3cccc(OC)c3)c2)cs1 | -14.16
88 | Cc1cccc(-c2noc([C@@H]3C[C@@H](O)CN3CC3CCCCC3)n2)c1 | 5.786
89 | CCS(=O)(=O)c1ncc(CN(C)Cc2cccc(OC)c2)n1CCOC | -4.749
90 | CN(C)C(=O)CO[C@H]1CO[C@@]2(CCN(Cc3ccoc3)C2)C1 | -7.87
91 | Cc1cc(C(=O)N2C[C@@H]3COC[C@]3(CN(C)C)C2)sc1C.O=C(O)C(F)(F)F | -22.46
92 | CC(=O)N1CCOCC2(CCN(Cc3ccc(C)s3)CC2)C1.O=C(O)C(F)(F)F | -6.944
93 | CC(=O)c1cc(CC(=O)NCc2ccc(CN(C)C)cc2)cs1 | -9.398
94 | CCOCc1ccccc1NC(=O)NC1CCN(CC(F)(F)F)C1 (stereo unspecified) | 4.433
95 | CCCC(=O)NCC(=O)NC1CC(C)(C)Cc2oc(C)cc21 (stereo unspecified) | -3.424
96 | O=C1CN(C(=O)c2cc(-c3ccco3)nc3c(Cl)cccc23)CCN1 | -11.35
97 | Cc1cccc(C(C(=O)NCCn2cccc2)N(C)C)c1 (stereo unspecified) | -2.901
98 | CCCn1cc(C(=O)N2CCCC(c3nccn3CCOC)C2)c(C)n1 (stereo unspecified) | 0.1706
99 | OC(CN1CCOCC1)c1ccc(OC(F)(F)F)cc1 (stereo unspecified) | -7.461
100 | COc1ccc2c(C)nc(N3CCN([C@H]4CCCC[C@@H]4O)CC3)nc2c1 | -5.01
101 | CN(C)S(=O)(=O)c1ccc(-c2nc(C#N)c(NC3CC3)o2)o1 | 107.9
